The supplement of paper PMC4466140

B1: unnamed (peptide)
chain: PSRRAPLQLPQLVNK
B2: unnamed (peptide)
chain: QGYPRQPQRPQRYHP

biological target: AgAbp1; experiment: SPOT peptide array binding signal intensity (averaged, normalized) (arbitrary units (background-subtracted, floor 0; scale differs between SH3 domains)); higher = stronger binding of the SH3 domain to the peptide
In short: (§1)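 Spot intensities were captured after detection with anti-GST antibody, an HRP-linked anti-mouse secondary and luminol, and quantified with Genespotter. The probes were GST-fused SH3 domains from four yeast species, produced in E. coli BL21(DE3), purified on glutathione Sepharose and incubated at 10 μg/ml overnight at 4°C on cellulose-bound synthetic 15-mer peptides with cysteines replaced by serines. Binding signal is the normalized, background-subtracted spot intensity averaged over replicates, and its arbitrary units differ between domains.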

Binder	SPOT peptide array binding signal intensity
B1	15

biological target: AgBbc1; experiment: as above
In short: as §1

Binder	SPOT peptide array binding signal intensity
B1	8.5

biological target: AgBem1-D1; experiment: as above
In short: as §1

Binder	SPOT peptide array binding signal intensity
B1	26

biological target: AgBzz1-D1; experiment: as above
In short: as §1

Binder	SPOT peptide array binding signal intensity
B1	13

biological target: AgBzz1-D2; experiment: as above
In short: as §1

Binder	SPOT peptide array binding signal intensity
B1	35

biological target: AgCyk3; experiment: as above
In short: as §1

Binder	SPOT peptide array binding signal intensity
B1	≤ 0

biological target: AgFus1; experiment: as above
In short: as §1

Binder	SPOT peptide array binding signal intensity
B1	≤ 0

biological target: AgHof1; experiment: as above
In short: as §1

Binder	SPOT peptide array binding signal intensity
B1	36.5

biological target: AgHse1; experiment: as above
In short: as §1

Binder	SPOT peptide array binding signal intensity
B1	≤ 0

biological target: AgLsb1; experiment: as above
In short: as §1

Binder	SPOT peptide array binding signal intensity
B1	214

biological target: AgLsb4; experiment: as above
In short: as §1

Binder	SPOT peptide array binding signal intensity
B1	≤ 0

biological target: AgMyo5; experiment: as above
In short: as §1

Binder	SPOT peptide array binding signal intensity
B1	≤ 0

biological target: AgNbp2; experiment: as above
In short: as §1

Binder	SPOT peptide array binding signal intensity
B1	3

biological target: AgRvs167; experiment: as above
In short: as §1

Binder	SPOT peptide array binding signal intensity
B1	≤ 0

biological target: AgSho1; experiment: as above
In short: as §1

Binder	SPOT peptide array binding signal intensity
B1	≤ 0

biological target: AgSla1-D1-D2; experiment: as above
In short: as §1

Binder	SPOT peptide array binding signal intensity
B1	6

biological target: AgSla1-D3; experiment: as above
In short: as §1

Binder	SPOT peptide array binding signal intensity
B1	1.5

biological target: CaAbp1-D1; experiment: as above
In short: as §1

Binder	SPOT peptide array binding signal intensity
B1	89.5

biological target: CaAbp1-D2; experiment: as above
In short: as §1

Binder	SPOT peptide array binding signal intensity
B1	52

biological target: CaBbc1; experiment: as above
In short: as §1

Binder	SPOT peptide array binding signal intensity
B1	279

biological target: CaBem1-D1; experiment: as above
In short: as §1

Binder	SPOT peptide array binding signal intensity
B1	11.5

biological target: CaBzz1-D1; experiment: as above
In short: as §1

Binder	SPOT peptide array binding signal intensity
B1	130

biological target: CaBzz1-D2; experiment: as above
In short: as §1

Binder	SPOT peptide array binding signal intensity
B1	41.8

biological target: CaCyk3; experiment: as above
In short: as §1

Binder	SPOT peptide array binding signal intensity
B1	3

biological target: CaFus1; experiment: as above
In short: as §1

Binder	SPOT peptide array binding signal intensity
B1	23.5

biological target: CaHof1; experiment: as above
In short: as §1

Binder	SPOT peptide array binding signal intensity
B1	≤ 0

biological target: CaHse1; experiment: as above
In short: as §1

Binder	SPOT peptide array binding signal intensity
B1	≤ 0

biological target: CaLsb1; experiment: as above
In short: as §1

Binder	SPOT peptide array binding signal intensity
B1	≤ 0

biological target: CaLsb4; experiment: as above
In short: as §1

Binder	SPOT peptide array binding signal intensity
B1	17

biological target: CaMyo5; experiment: as above
In short: as §1

Binder	SPOT peptide array binding signal intensity
B1	≤ 0

biological target: CaNbp2; experiment: as above
In short: as §1

Binder	SPOT peptide array binding signal intensity
B1	324

biological target: CaRvs167; experiment: as above
In short: as §1

Binder	SPOT peptide array binding signal intensity
B1	6

biological target: CaRvs167-3; experiment: as above
In short: as §1

Binder	SPOT peptide array binding signal intensity
B1	≤ 0

biological target: CaSho1; experiment: as above
In short: as §1

Binder	SPOT peptide array binding signal intensity
B1	6

biological target: CaSla1-D1-D2; experiment: as above
In short: as §1

Binder	SPOT peptide array binding signal intensity
B1	21

biological target: CaSla1-D3; experiment: as above
In short: as §1

Binder	SPOT peptide array binding signal intensity
B1	≤ 0

biological target: ScAbp1; experiment: as above
In short: as §1

Binder	SPOT peptide array binding signal intensity
B1	13

biological target: ScBbc1; experiment: as above
In short: as §1

Binder	SPOT peptide array binding signal intensity
B1	11.5

biological target: ScBem1-D1; experiment: as above
In short: as §1

Binder	SPOT peptide array binding signal intensity
B1	11

biological target: ScBzz1-D1; experiment: as above
In short: as §1

Binder	SPOT peptide array binding signal intensity
B1	12

biological target: ScBzz1-D2; experiment: as above
In short: as §1

Binder	SPOT peptide array binding signal intensity
B1	10

biological target: ScCyk3; experiment: as above
In short: as §1

Binder	SPOT peptide array binding signal intensity
B1	≤ 0

biological target: ScFus1; experiment: as above
In short: as §1

Binder	SPOT peptide array binding signal intensity
B1	≤ 0

biological target: ScHof1; experiment: as above
In short: as §1

Binder	SPOT peptide array binding signal intensity
B1	0.5

biological target: ScHse1; experiment: as above
In short: as §1

Binder	SPOT peptide array binding signal intensity
B1	35.5

biological target: ScLsb1; experiment: as above
In short: as §1

Binder	SPOT peptide array binding signal intensity
B1	123

biological target: ScLsb2; experiment: as above
In short: as §1

Binder	SPOT peptide array binding signal intensity
B1	5

biological target: ScLsb3; experiment: as above
In short: as §1

Binder	SPOT peptide array binding signal intensity
B1	86

biological target: ScLsb4; experiment: as above
In short: as §1

Binder	SPOT peptide array binding signal intensity
B1	≤ 0

biological target: ScMyo3; experiment: as above
In short: as §1

Binder	SPOT peptide array binding signal intensity
B1	≤ 0

biological target: ScMyo5; experiment: as above
In short: as §1

Binder	SPOT peptide array binding signal intensity
B1	1.5

biological target: ScNbp2; experiment: as above
In short: as §1

Binder	SPOT peptide array binding signal intensity
B1	17

biological target: ScPex13; experiment: as above
In short: as §1

Binder	SPOT peptide array binding signal intensity
B1	≤ 0

biological target: ScRvs167; experiment: as above
In short: as §1

Binder	SPOT peptide array binding signal intensity
B1	5.67

biological target: ScSho1; experiment: as above
In short: as §1

Binder	SPOT peptide array binding signal intensity
B1	35

biological target: ScSla1-D1-D2; experiment: as above
In short: as §1

Binder	SPOT peptide array binding signal intensity
B1	394

biological target: ScSla1-D3; experiment: as above
In short: as §1

Binder	SPOT peptide array binding signal intensity
B1	32

biological target: SpAbp1-D1; experiment: as above
In short: as §1

Binder	SPOT peptide array binding signal intensity
B1	59

biological target: SpBbc1; experiment: as above
In short: as §1

Binder	SPOT peptide array binding signal intensity
B1	≤ 0

biological target: SpBzz1-D1; experiment: as above
In short: as §1

Binder	SPOT peptide array binding signal intensity
B1	134

biological target: SpBzz1-D2; experiment: as above
In short: as §1

Binder	SPOT peptide array binding signal intensity
B1	≤ 0
B2	0.5

biological target: SpCyk3; experiment: as above
In short: as §1

Binder	SPOT peptide array binding signal intensity
B1	≤ 0
B2	≤ 0

biological target: SpHof1; experiment: as above
In short: as §1

Binder	SPOT peptide array binding signal intensity
B1	7.75
B2	5

biological target: SpHof1-2; experiment: as above
In short: as §1

Binder	SPOT peptide array binding signal intensity
B1	1.25
B2	≤ 0

biological target: SpHof1-3; experiment: as above
In short: as §1

Binder	SPOT peptide array binding signal intensity
B1	89.8
B2	0.5

biological target: SpHse1; experiment: as above
In short: as §1

Binder	SPOT peptide array binding signal intensity
B1	≤ 0
B2	2

biological target: SpLsb1; experiment: as above
In short: as §1

Binder	SPOT peptide array binding signal intensity
B1	45.2
B2	4

biological target: SpLsb4; experiment: as above
In short: as §1

Binder	SPOT peptide array binding signal intensity
B1	2
B2	1230

biological target: SpMyo1; experiment: as above
In short: as §1

Binder	SPOT peptide array binding signal intensity
B1	0.5
B2	≤ 0

biological target: SpNbp2; experiment: as above
In short: as §1

Binder	SPOT peptide array binding signal intensity
B1	3
B2	≤ 0

biological target: SpPex13; experiment: as above
In short: as §1

Binder	SPOT peptide array binding signal intensity
B1	≤ 0
B2	1

biological target: SpRvs167; experiment: as above
In short: as §1

Binder	SPOT peptide array binding signal intensity
B1	1.67
B2	3

biological target: SpSla1-D1-D2; experiment: as above
In short: as §1

Binder	SPOT peptide array binding signal intensity
B1	≤ 0
B2	≤ 0

biological target: SpSla1-D3; experiment: as above
In short: as §1

Binder	SPOT peptide array binding signal intensity
B1	≤ 0
B2	≤ 0
